Experimental data published in PubChem BioAssay (Tox21).
Results filed as inconclusive are left out. Calls of active or inactive are those of the source. Calls follow the shape of the dose curve; as a rule, active = well fitted inhibition curve with a large enough effect in the repeat runs; inconclusive = weak or mixed curves; inactive = flat fitted curve, though single readings scatter.

assay: qHTS assay to identify small molecule HDAC inhibitors (AID 1259364); details: HCT-116 HDAC-Glo I/II luminescence, 2 h; series mostly up to 92.4 µM; activity change, negative = inhibition: at the top concentration; also: nearly all actives have a fitted effect of over 45% in size; as to activity change, negative = inhibition: top concentration of the series differs between compounds
From the text: U.S. Tox21 Program National Center for Advancing Translational Sciences [NCATS] NIH Chemical Genomics Center [NCGC] U.S. Environmental Protection Agency [EPA] National Institutes of Environmental Health Sciences [NIEHS] National Toxicology Program [NTP] U.S. Food and Drug Administration [FDA] Tox21 Assay Overview: Histone deacetylases (HDACs) are a group of epigenetic enzymes that regulate gene expression by histone deacetylation. HDACs are capable of introducing epigenetic modifications and such aberrations contribute to the onset and progression of several human diseases, thus making HDACs a popular therapeutic target. For identifying endogenous class I/II HDAC inhibitors a homogenous, luminogenic HDAC I/II cell based assay was used to measure the relative activity of class I and II HDACs from cells. Wild type HCT-116 cells were used to screen Tox21 libraries for identifying class I/II HDAC inhibitors.
Tox21 Assay Protocol Summary: HCT-116 cells were dispensed at 1,500 per well in 5uL of culture medium into white solid bottom 1536-well plates (Greiner Bio-One, Monroe, NC) using a Multidrop Combi (Thermo Scientific, Waltham, MA) dispenser. The assay plates were incubated at 37 C and 5% CO2 for an overnight, and then 23nL of compounds dissolved in DMSO and positive control were transferred using a Pintool station (Wako, San Diego, CA). The assay plates were incubated at 37C and 5% CO2 for 2hr. After compound treatment, 4uL of HDAC-Glo reagent (Promega Corporation, Madison, WI) was added to each well of the assay plates using Flying Reagent Dispenser (FRD, Aurora Discovery, San Diego, CA) and incubated the assay plates at room temperature for 30min. The luminescence signal was quantified using a ViewLux plate reader (Perkin Elmer, Shelton, CT).
% is scaled to controls: 0 for no effect and ±100 for the full control effect; potency is read from the fitted curve at half-maximal effect.

| Compound | activity change, negative = inhibition | Potency |
| --- | --- | --- |
| C=C(C)[C@H]1CC=C(C)CC1 | 4.37% (inactive) | – |
| Cc1ncc(CSSCc2cnc(C)c(O)c2CO)c(CO)c1O | -2.47% [at 42.5 µM] (inactive) | – |
| CC(=O)NC(Cc1ccccc1)C(=O)O (stereo not given) | -9.27% [at 42.5 µM] (inactive) | – |
| CC/C=C\CCCCO | -1.92% (inactive) | – |
| c1ccc(CCCc2ccccn2)cc1 | – | 4.33 µM (active) |
| N#CCc1ccccc1[N+](=O)[O-] | 8.09% (inactive) | – |
| CNC(=O)c1c(I)c(NC(=O)CCCCC(=O)Nc2c(I)c(C(=O)O)c(I)c(C(=O)NC)c2I)c(I)c(C(=O)O)c1I | 13.1% [at 42.5 µM] (inactive) | – |
| CSc1ccc(C=O)cc1 | -4.12% (inactive) | – |
| CCCCC1CCCCC(=O)O1 (stereo not given) | 9.65% (inactive) | – |
| Nc1ncnc2c1ncn2Cc1c(F)cccc1Cl | 1.05% [at 42.5 µM] (inactive) | – |
| O=C(O)c1ccccc1-c1ccc(C(F)(F)F)cc1 | -0.399% [at 42.5 µM] (inactive) | – |
| COc1cccc(Br)c1 | 2.07% (inactive) | – |
| CO[Si](OC)(OC)OC | -0.183% (inactive) | – |
| O=C(O)c1ccccc1S | 9.15% [at 42.5 µM] (inactive) | – |
| CC(=O)O[C@H](CC(=O)[O-])C[N+](C)(C)C | 2.06% (inactive) | – |
| NS(=O)(=O)c1cc(C2(O)NC(=O)c3ccccc32)ccc1Cl (stereo not given) | 11.4% [at 42.5 µM] (inactive) | – |
| CN(C)CCn1nnnc1SCC1=C(C(=O)O)N2C(=O)[C@@H](NC(=O)Cc3csc(N)n3)[C@H]2SC1 | 0.0736% [at 42.5 µM] (inactive) | – |
| CC(CCO)CCCC(C)(C)O (stereo not given) | 1.65% (inactive) | – |
| c1cc(CN2CCCCC2)cc(OCCCNc2nc3ccccc3s2)c1 | -9.75% [at 42.5 µM] (inactive) | – |
| CC(C)(O)Cc1ccccc1 | 1.03% (inactive) | – |

| Compound | activity change, negative = inhibition | Potency |
| --- | --- | --- |
| CCN1CCN(c2cc3c(cc2F)c(=O)c(C(=O)O)cn3C2CC2)CC1 | 0.506% [at 42.5 µM] (inactive) | – |
| Cc1ccccc1Br | 3.33% (inactive) | – |
| Oc1cc(O)c2c(c1)O[C@H](c1ccc(O)c(O)c1)[C@H](O)C2 | -4.57% [at 42.5 µM] (inactive) | – |
| O=S(=O)(c1cccc2cnccc12)N1CCCNCC1 | 7.72% [at 42.5 µM] (inactive) | – |
| C[C@H](O)C(=O)Nc1c(I)c(C(=O)NC(CO)CO)c(I)c(C(=O)NC(CO)CO)c1I | -1.62% [at 42.5 µM] (inactive) | – |
| COC(=O)CCCC(=O)O | 7.28% (inactive) | – |
| CCN(CC)S(=O)(=O)c1ccc(C(=O)O)cc1 | 16.4% [at 42.5 µM] (inactive) | – |
| CC/C=C\C#N | -2.6% (inactive) | – |
| CCCCCOC(=O)Nc1nc(=O)n([C@@H]2O[C@H](C)[C@@H](O)[C@H]2O)cc1F | 7.07% [at 42.5 µM] (inactive) | – |
| CCCC(C)C(=O)O (stereo not given) | 3.26% (inactive) | – |
| Cc1onc(-c2ccccc2)c1-c1ccc(S(N)(=O)=O)cc1 | 10.6% [at 42.5 µM] (inactive) | – |
| CCCOc1ccccc1-c1nc2n[nH]nc2c(=O)[nH]1 | 6.45% [at 42.5 µM] (inactive) | – |
| COc1ccc(N=[N+]([O-])c2ccc(OC)cc2)cc1 | – | 1.08 µM (active) |
| Cc1cc(C)c(NC(=O)CN(CC(=O)O)CC(=O)O)c(C)c1Br | 1.85% [at 42.5 µM] (inactive) | – |
| Nc1cc(N)cc(C(=O)O)c1 | 17.6% (inactive) | – |
| CC(C)=CC(=O)O | 0.47% (inactive) | – |
| NC(CS)C(=O)O (stereo not given) | -1.08% [at 42.5 µM] (inactive) | – |
| C1COCCO1 | 5.46% (inactive) | – |
| O=C(O)c1ccc[n+]([O-])c1 | 3.74% [at 42.5 µM] (inactive) | – |
| CO | 2.83% (inactive) | – |
